In PubChem BioAssay (NCATS):
Active and inactive are the calls of the source. A call without a number means that no potency is given here. Calls come from the whole dose curve; as a rule, active = well fitted curve in the direction sought with a large enough effect; inconclusive = small, poorly fitted or top-dose-only effect, or another doubt; inactive = no such curve, though single readings can be large or run the other way. Numbered stars: 1 amine (or outer) side, 2 acyl side, 3 side chain; on linkers, the order of the positions; unused ones are H or OH. Bridge positions count the residues as written; N and C are the ends. Square brackets hold non-standard residues; d marks the D form. Peptide text beside a SMILES is read from it. * marks the point of attachment. ξ: configuration not given here. X1 = CCCCCCCCCC(=O)[C@H](C(=O)[*:2])[C@@H]1CNC(=O)[C@@H](N[*:1])CS1; Phe(3R-OH) = O=C([C@@H](N[*:1])[C@H](O[*:3])c1ccccc1)[*:2]; NMeTrp(4-OMe) = CN[C@@H](Cc1c[nH]c2cccc(OC)c12)C(=O)O; X4 = O=C(C1CC2(c3ccc(O)cc3)c3ccccc3NC2N1[*:1])[*:2]; ξThr(3R)(O-yl) = C[C@@H](O[*:3])C(N[*:1])C(=O)[*:2]; NMeThr(3ξ) = CN[C@H](C(=O)O)C(C)O; ξW = NC(Cc1c[nH]c2ccccc12)C(=O)O; NMeL = CN[C@@H](CC(C)C)C(=O)O; NMeV = CN[C@H](C(=O)O)C(C)C; ξIle = CC[C@H](C)C(N)C(=O)O; ξY = NC(Cc1ccc(O)cc1)C(=O)O; Octanoyl = CCCCCCCC(=O)*; ξV = CC(C)C(N)C(=O)O

Assay: qHTS for ATAD5 Agonist screened against the NCATS CANVASS Library (AID 1347367);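 note: luciferase reporter driven by ATAD5 which rises upon DNA damage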
Conditions: HEK293T ATAD5-luciferase reporter, luminescence, 16 h; series mostly up to 46.1 µM
Excerpt: Natural products and their derivatives continue to be wellsprings of nascent therapeutic potential. However, many laboratories have limited resources for biological evaluation, leaving their previously isolated or synthesized compounds largely or completely untested. To address this issue, the Canvass library of natural products was assembled (https://tripod.nih.gov/canvass), in collaboration with academic and industry researchers, for quantitative high-throughput screening (qHTS) across a diverse set of cell-based and biochemical assays. The pure (>85% purity by liquid chromatography/mass spectrometry [LC/MS]) Canvass library of 346 natural products were submitted by 45 academic laboratories and companies around the world. We collected pure natural products to circumvent deconvolution and structure elucidation due to time and resource limitations. The library was formatted into 1536-well plates and evaluated in 50 qHTS (in an 11-pnt concentration series) bioassays with broad scope of disease-relevant mechanisms. The resulting data set from 50 different assays was then systematically analyzed to identify overall trends and specific natural products with interesting biological activities. Reported herein are the results of each individual qHTS and their corresponding assay protocol. Human ATAD5 is a biomarker for identifying gentoxic compounds because ATAD5 protein levels increase post-transcriptionally in response to DNA damage. A cell-based assay is used to detect DNA damage inducers and genotoxic compounds as well. The assay is based upon a luciferase reporter gene under control of ATAD5 that has been stably integrated into HEK 293T cells. Luminescence intensity is proportional to ATAD5 expression. National Center for Advancing Translational Sciences (NCATS), Rockville, MD National Institute of Health (NIH), Bethesda, Maryland
ATAD5 Agonist assay protocol: 1. In a 1536 well, tissue culture treated white solid bottom plates (Greiner Bio-One North America), 5 uL of HEK293T-ATAD5 cell solution (2000 cells / well) was dispensed using the Multidrop Combi dispenser (Thermo Fisher Scientific). 2. The assay plates were incubated for 5hr at 37C, 5% CO2 to allow the cells to acclimate and attach. 3. Controls and compounds were pin transferred (~23 nL volume) to the assay plates via Wako Pin-tool (Wako Automation, Richmond VA) equipped with a 1536 pin head. The compounds were transferred to columns 5-48 resulting in a final concentration ranging from 0.6nM to 92uM. Methyl methanesulfonate (MMS) was used as a control in various concentrations (columns 1: dose response, column2: 0.7mM, and column3: 0.6mM). DMSO (0.46% final concentration was used as a negative control. 4. The assay plates were further incubated in the dark at 37C, 5% CO2 for 16hr. 5. To measure cell viability, 1uL of CellTiter-Fluor (Promega) reagent was then added to the assay plates (column 1-48, rows 1-32). The assay plates were incubated in the dark for 1hr at 37C, 5% CO2. 6. A first readout of fluorescence signal was acquired via the ViewLux (PerkinElmer) plate reader using filter sets for AFC (380-400nmEx/505Em) and 1 second exposure setting. 7. To measure ATAD5 activation, 4uL of Amplite (AAT Bioquest) reagent was then added to the assay plates (column 1-48, rows 1-32). The assay plates were further incubated in the dark at room temperature for 30min. 8. A second readout of luminescence signal was acquired via the ViewLux plate reader using a clear emission filter, 10 second exposure setting. Fox JT1, et al. High-throughput genotoxicity assay identifies antioxidants as inducers of DNA damage response and cell death. Proc Natl Acad Sci U S A. 2012 Apr 3;109(14):5423-8.

SMILES	Potency
COc1ccc2cc(NC(=O)C3=NO[C@H]4[C@H](O)C=C[C@@H](Cl)[C@@]4(O)C3)c(=O)oc2c1OC	inactive
CC(=O)[C@@H]1[C@@H](O)C[C@H]2[C@]3(C)CC[C@H]4C(C)(C)CCC[C@]4(CO)[C@H]3C[C@H]3OC(=O)[C@@H]1[C@@]32C	inactive
CC[C@H](C)C(NC(=O)[C@@H](NC)C(C)C)C(=O)NC1C(=O)N(C)[C@@H](C(C)O)C(=O)N[C@@H](C(C)C)C(=O)N(C)[C@@H](CC(C)C)C(=O)NC(C(C)C)C(=O)N(C)[C@@H](C(C)C)C(=O)N(C)[C@@H](Cc2c[nH]c3cccc(OC)c23)C(=O)N[C@@H](C(C)C)C(=O)N[C@@H]([C@H](O)c2ccccc2)C(=O)N[C@@H](C(C)C)C(=O)O[C@@H]1C (stereo partly drawn) (H-[NMeV][ξIle][ξThr(3R)(O-yl)][NMeThr(3ξ)]V[NMeL][ξV][NMeV][NMeTrp(4-OMe)]V[Phe(3R-OH)]V; ester 3-C)	inactive
C/C=C1/CC[C@@H]2c3[nH]c4ccccc4c3CCN2C1	inactive
CC1(C)C=Cc2c(ccc3c2OC[C@@H](c2ccc(O)cc2O)C3)O1	inactive
C=C(NC(=O)c1csc(-c2nc3c(cc2O)-c2nc(cs2)C(=O)NC(C(C)O)C(=O)N/C(=C(\C)O)c2nc(cs2)C(=O)NC2c4nc(cs4)C(=O)NC(COC(=O)c4c5c6c(cccc6n4O)COC(=O)[C@@H](OC4C[C@](C)(O)[C@H](N(C)C)[C@H](C)O4)C2OC5)c2nc-3cs2)n1)C(N)=O (stereo not given in full)	inactive
C[C@@H](CCC[C@]1(C)C(=O)C=C[C@]23C[C@H]4C[C@H](O[C@@]4(C)C2)C31)C(=O)N[C@@H](CO)C(=O)O (stereo not given in full)	inactive
C/C=C/c1cc(OC)c2c(c1)[C@@H](C)[C@H](c1ccc(O)c(OC)c1)O2	inactive
CC[C@@H]1C[C@@]2(CC)OC(=O)[C@@]3(CC)OC(=O)[C@@H]1[C@@H]23	inactive
Oc1ccc([C@H]2Oc3ccc(/C=C/c4cc(O)cc(O)c4)cc3C2c2cc(O)cc(O)c2)cc1 (stereo not given in full)	inactive
C=C1C(=O)O[C@H]2[C@H]1CC/C(CO)=C\CC[C@@]1(C)O[C@@H]21	inactive
C1=C2CCCN[C@@H]2[C@@H]2CCN3CCCC[C@@H]3[C@H](C1)C2	inactive
C=C1[C@H]2CC[C@@]3(C=CC(=O)[C@@](C)(CCC(=O)Nc4c(O)ccc(C(=O)O)c4O)C3C2)[C@H]1O (stereo not given in full)	inactive
CCCCCCCCCC(=O)[C@@H]1C(=O)N[C@@H](CC(C)C)C(=O)N[C@H](C)C(=O)N2CCC[C@H]2C(=O)N[C@@H](C(C)C)C(=O)N[C@H]2CS[C@H]1CNC2=O (cyclo(L[dA]PV[X1]))	inactive
CN1CCc2cc3c(c4c2[C@H]1[C@@H](O)c1ccccc1-4)OCO3	inactive
C[C@@]12CCC[C@@](C)(C(=O)O)[C@H]1C[C@@H](O)[C@]13C[C@H]4C[C@H](O[C@@]4(C)C1)[C@@H]23	inactive
CC1=CC[C@@]2(C[C@@H]1O)[C@@H](C(=O)O)CC[C@H]2C(C)C	inactive
C[C@@H]1O[C@H](c2c(O)cc(O)c3c(=O)cc(-c4ccc(O)cc4)oc23)[C@H](O)[C@H](O)[C@H]1O	inactive
O=c1cc(-c2ccc(O)cc2)oc2c([C@@H]3OC(CO)[C@H](O)[C@@H](O)[C@H]3O)c(O)cc(O)c12 (stereo not given in full)	inactive
O=C1CC(c2cc(O)cc(O)c2)Oc2cc(O)ccc21 (stereo not given)	inactive

SMILES	Potency
C=C1C(=O)C[C@H]2C[C@@H]1[C@]2(C)CCC=C(C)C	inactive
CC[C@H](C)[C@H](NC(=O)C(Cc1ccc(O)cc1)NC(=O)C(Cc1c[nH]c2ccccc12)NC(=O)[C@H](C)N)C(=O)N1C(C(=O)NC(Cc2ccc(O)cc2)C(=O)O)CC2(c3ccc(O)cc3)c3ccccc3NC12 (stereo not given in full) (H-A[ξW][ξY]I[X4][ξY]-OH)	inactive
C=C1C(=O)O[C@H]2C[C@H](C)[C@@H]3CC(=O)C(C)=C3[C@H](O)[C@H]12	inactive
COc1cc(O)c2c3c(c(O)cc(C)c13)C(=O)OC2	inactive
C[C@@H]1C(=O)[C@]23CC[C@H]1C[C@]21O[C@H]2C(C)(C)C=CC(=O)[C@]23COC1=O	inactive
CC1=CC2=C[C@H](C)C[C@@]23OC(=C(C)C3=O)CC(C)(C)/C=C/C1=O	inactive
CC(O)/C=C/C1(O)C(C)(C)CC(O)CC1(C)O (stereo not given)	inactive
CO[C@@H]1C[C@@H](C[C@H]2CC[C@H](C)[C@H]([C@@H](C)C(=O)O)O2)O[C@]2(O[C@](C)([C@H]3CC[C@@](C)([C@@H]4O[C@@H]([C@H]5O[C@](C)(O)[C@H](C)C[C@@H]5C)C[C@@H]4C)O3)C[C@H]2C)[C@@H]1C	inactive
CC(=O)O[C@@H]1C=C2C(=O)OC[C@]2(O)[C@@]2(C)CCCC(C)(C)[C@H]12	inactive
C/C(=C\[C@H](C)C(=O)CCCC1CC(=O)NC(=O)C1)C(O)[C@@H](C)[C@H](O)C/C=C/CC/C=C/C(=O)O (stereo not given in full)	inactive
O=C(O)Cc1c[nH]c2ccccc12	inactive
O=c1cc(-c2ccc(O)c(O[C@@H]3O[C@H](CO)[C@@H](O)[C@H](O)[C@H]3O)c2)oc2cc(O[C@@H]3O[C@H](CO)[C@@H](O)[C@H](O)[C@H]3O)cc(O)c12	inactive
C=C[C@@]1(C)CC[C@@H]([C@H](C)C(=O)/C=C/C(C)C)O1	inactive
COc1cc(/C=C/C(=O)O)ccc1O	inactive
O=C(O)[C@@]12CO[C@@]3(O)C4CCN(CC[C@H]31)[C@H]4c1c2[nH]c2ccccc12	inactive
C[C@]12CC[C@]3(C1)[C@H](CC2=O)CC(OC(=O)c1ccccc1)[C@H]1[C@@](CO)(C(=O)O)CCC[C@@]13C (stereo not given in full)	inactive
C[C@@]12C[C@@H](C[C@H]3C(=O)O[C@@H](c4ccoc4)[C@H](OC(=O)c4ccccc4)[C@@H]31)OC2=O	inactive
CCCCCCCCCCCCCCCC(=O)OC/C=C(\C)CCCC(C)CC(C)C(C)C (stereo not given)	inactive
CCCCCCCC(=O)N[C@@H](CC(C)C)C(=O)N[C@H](C=O)CCC(=O)O (Octanoyl-Leu-Glu-aldehyde)	inactive
O=C1c2c(O)cc(O)cc2O[C@@H](c2ccc(O)cc2)[C@@H]1c1c(O)cc(O)c2c(=O)cc(-c3ccc(O)c(O)c3)oc12	inactive
